In PubChem BioAssay (NCI) one finds growth data, which are given here for twelve compounds.

“And” between values parts separate entries of the source, which are not always exact repeats. Equal values may be shown once. This is part of a sample that, as a whole, favours compounds with a hit. Of some 83,000 tested, about 20% had one in any assay.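 Each cell line was grown in a 96-well plate and treated with one concentration of compound for 48 hours. Values below 10 were considered active.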 A number with no mark means an inactive call. The source made the active and inactive calls.

Among the test systems are DU-145 prostate; K-562 leukemia; MALME-3M melanoma; MDA-MB-231 breast; RXF 393 renal; SF-268 CNS; SF-295 CNS; SF-539 CNS; UACC-257 melanoma; M14 melanoma.
Common to all, as to experiment: NCI-60 one-dose screen, 48 h (100 = growth as untreated, 0 = no growth, -100 = all killed)
Common to all, as to conditions: 10 µM unless noted

On to `CCN(c1cc(-c2ccc(CN3CCC(/C=C/S(=O)(=O)c4ccccc4)CC3)cc2)cc(C(=O)NCc2c(C)cc(C)[nH]c2=O)c1C)C1CCOCC1`, for which the growth is 78.9% in the assay with DU-145 prostate; 40.6% with K-562 leukemia; 67% in the assay on MALME-3M melanoma; 67.3% with MDA-MB-231 breast; 17.7% in the assay with RXF 393 renal; 66.5% in the assay with SF-268 CNS. Also, the growth was 84.8% in the assay on SF-295 CNS, 59.3% with SF-539 CNS, 75.4% in the assay with UACC-257 melanoma and 85.1% in the assay on M14 melanoma.
For `Cc1cccc(-c2nnc(SCC(=O)Nc3ncc(Cc4ccccc4)s3)n2N2C(=O)CSC2=S)c1`, the growth in the assay on DU-145 prostate is 43.3%; in the assay with K-562 leukemia, 77.6%; with MALME-3M melanoma, 20.6%; in the assay on MDA-MB-231 breast it was 10%; in the assay with RXF 393 renal, 54.7%; in the assay on SF-268 CNS, 78.3%. In addition, the growth in the assay on SF-295 CNS was 77.7%; in the assay with SF-539 CNS, 36.6%; in the assay on UACC-257 melanoma, 64.4%; with M14 melanoma, 51.1%.
For the compound `CCCN1C(=O)/C(=c2\sc3n(c2=O)NC2C(N=3)N(CC)C(=O)N2CC)c2ccccc21` (stereo not given), the growth in the assay with DU-145 prostate was 33.5%; in the assay on K-562 leukemia it was 13.7%; in the assay on MALME-3M melanoma it was 61.8%; in the assay on MDA-MB-231 breast, 24.4%; in the assay on RXF 393 renal, -3.07% (active); with SF-268 CNS, 70%. The growth in the assay on SF-295 CNS is 39.6%; in the assay with SF-539 CNS, 1.12% (active); in the assay on UACC-257 melanoma, 47.5%; with M14 melanoma, 23.3%.
As to `O=C1C=C(Nc2ccccc2)c2ncccc2C1=O`, the growth in the assay with DU-145 prostate was -95.4% (active); in the assay with K-562 leukemia, -48% (active); in the assay on MALME-3M melanoma, -91.3% (active); in the assay with MDA-MB-231 breast it was -18% (active); in the assay with RXF 393 renal, -96.4% (active); in the assay with SF-268 CNS it was -61.9% (active). Also, the growth in the assay on SF-295 CNS was -97.5% (active); in the assay with SF-539 CNS, -87.3% (active); with UACC-257 melanoma it was -97.7% (active); with M14 melanoma, -86.3% (active).
As for `[2H]C([2H])([2H])Oc1cc(F)ccc1/C=C/C(=O)/C=C(/C=C/c1ccc(F)cc1OC([2H])([2H])[2H])OB(F)F`, the growth in the assay on DU-145 prostate is 30.5%; with K-562 leukemia it was 18%; in the assay with MALME-3M melanoma it was 33.1%; in the assay on MDA-MB-231 breast, 53%; with RXF 393 renal, 1.06% (active); in the assay on SF-268 CNS, 56.7%. Besides, the growth was 59.5% in the assay on SF-295 CNS, 93.2% in the assay with SF-539 CNS, 48.9% in the assay with UACC-257 melanoma and 8.14% (active) with M14 melanoma.
Take `Cc1ccc(C(=O)Nc2nc3c(s2)CN(Cc2ccccc2)CC3)cn1`: the growth in the assay with DU-145 prostate was 98%; in the assay on K-562 leukemia, 36.8%; in the assay with MALME-3M melanoma it was 87.1%; in the assay with MDA-MB-231 breast, 100%; with RXF 393 renal it was 102%; with SF-268 CNS, 91%. For the same compound, the growth is 89.6% in the assay on SF-295 CNS, 103% with SF-539 CNS, 92.9% in the assay on UACC-257 melanoma and 79.9% with M14 melanoma.
As for `CC1(C)C(N)=Nc2cc(OCCCCN3Cc4ccccc4C3)c(OCC3CC3)cc21`, the growth was 88.8% in the assay on DU-145 prostate; 97.3% with K-562 leukemia; 2.01% (active) in the assay on MALME-3M melanoma; 59.2% in the assay with MDA-MB-231 breast; 65.8% with RXF 393 renal; 74.7% in the assay with SF-268 CNS. Besides, the growth was 84.8% in the assay with SF-295 CNS, 80.8% in the assay on SF-539 CNS, 1.07% (active) with UACC-257 melanoma and -53.1% (active) in the assay with M14 melanoma.
`O=C(Nc1ccccc1C(=O)N/N=C(\c1ccccc1)c1ccccn1)c1ccccc1`: the growth is 14.1% in the assay on DU-145 prostate; 12.5% with K-562 leukemia; 35.1% in the assay on MALME-3M melanoma; 22.5% in the assay with MDA-MB-231 breast; 21.4% in the assay with RXF 393 renal; 15.5% with SF-268 CNS. Moreover, the growth in the assay on SF-295 CNS is 17.9%; in the assay on SF-539 CNS, 8.36% (active); in the assay with UACC-257 melanoma it was -10.4% (active); in the assay with M14 melanoma it was -12.9% (active).
In the case of `COC(=O)c1[nH]nc(OC)c1C1(C(C#N)c2nc3ccccc3s2)CCCc2ccccc21` (stereo not given), the growth in the assay with DU-145 prostate was 108%; in the assay with K-562 leukemia, 92.4%; with MALME-3M melanoma it was 101%; in the assay on MDA-MB-231 breast it was 79.9%; in the assay with RXF 393 renal, 117%; in the assay on SF-268 CNS it was 101%. Moreover, the growth was 97.5% with SF-295 CNS, 106% in the assay on SF-539 CNS, 101% with UACC-257 melanoma and 95.2% in the assay on M14 melanoma.
As for `Brc1ccc(/C=C(/C2=NCCN2)n2ccc3ccccc32)cc1`, the growth is 63.1% in the assay on DU-145 prostate; 45.7% with K-562 leukemia; 75.4% in the assay on MALME-3M melanoma; 58.9% in the assay on MDA-MB-231 breast; 50.6% with RXF 393 renal; 77.7% with SF-268 CNS. Besides, the growth is 85.1% in the assay with SF-295 CNS, 88.8% in the assay on SF-539 CNS, 78.8% with UACC-257 melanoma and 65.1% in the assay with M14 melanoma.
For `O=C(O)C1C2CCC1C(O)C2` (stereo not given), the growth with DU-145 prostate was 100% and 108%; in the assay on K-562 leukemia, 107% and 92.7%; in the assay with MALME-3M melanoma, 109% and 86.3%; in the assay with MDA-MB-231 breast it was 103% and 113%; in the assay with RXF 393 renal, 111% and 116%; in the assay with SF-268 CNS, 97.7% and 101%. In addition, the growth in the assay on SF-295 CNS was 108% and 121%; in the assay with SF-539 CNS it was 94.9% and 101%; in the assay on UACC-257 melanoma, 100% and 103%; with M14 melanoma it was 98.8% and 95.4%.
On to `COc1cc(NC2CCCCC2O)c2nc(-c3ccc(Cl)cc3)ccc2c1` (stereo not given), for which the growth was 95.3% and 95% in the assay on DU-145 prostate; 44.8% with K-562 leukemia; 72.5% and 124% with MALME-3M melanoma; 44.6% and 78.1% with MDA-MB-231 breast; 39.3% and 67.9% in the assay on RXF 393 renal; 77.5% and 84% in the assay with SF-268 CNS. Further, the growth with SF-295 CNS is 51.5% and 54.3%; with SF-539 CNS, 105% and 93.9%; with UACC-257 melanoma, 101% and 105%; in the assay on M14 melanoma it was 45.8% and 79.9%.
